This is part of a sample that, as a whole, favours compounds with a hit. Of some 83,000 tested, about 20% had one in any assay.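 Assay: single dose, 48 h. Readout: percent growth (0 = no net growth; negative = cell death). Active: <10.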 Active and inactive are the calls of the source.
The compounds below were run on 786-0 renal (assay: NCI-60 one-dose screen, 48 h (100 = growth as untreated, 0 = no growth, -100 = all killed)). Conditions: 10 µM unless noted.
For `CN(C)c1ccc(/C=C(\C#N)c2nc3ccccc3c(=O)[nH]2)cc1`, the growth was 91.9% (inactive). With `CCn1c2ccccc2c2ccc(C(C)=O)cc21` the growth was 102% (inactive). In the case of `Clc1cccc(Cc2cn3cc(-c4ccccc4)nc3s2)c1`, the growth was 68.9% (inactive). `COc1cc(C2NC(c3ccc(Cl)cc3)C(C)C(=NC(=O)c3cnccn3)C2C)cc(OC)c1OC` (stereo not given) was tested, and the growth was 91.6% (inactive). With `COc1ccc(C2=NN(C(=O)c3cc(OC)c(OC)c(OC)c3)C(c3ccc(C#N)cc3)C2)cc1OC` (stereo not given) the growth was 25.1% (inactive). In the case of `CCc1[nH]nc(-c2ccc(OC)cc2)c1-c1ccccc1OCCN(CC)CC`, the growth was 74.7% (inactive).

These compounds were tested on COLO 205 colon in the same assay as above. Conditions: 10 µM unless noted.
In the case of `O=C(Nc1nc(-c2ccc(Cl)cc2)cs1)c1cc(O)c(O)c(O)c1`, the growth was 77.6% (inactive). `CC(=O)Oc1ccc(C2OC(c3ccc4ccccc4c3OC(C)=O)=NN2C(C)=O)c(OC(C)=O)c1` (stereo not given) was tested, and the growth was 15.9% (inactive). In the case of `Fc1ccc(-c2nnc(-c3c(-c4ccc(F)cc4)nc4ncccn34)o2)cc1`, the growth was 104% (inactive). `COc1ccc(/C=C(\C#N)c2ccccc2)cc1` was tested, and the growth was 103% (inactive). For `O=c1ccn(C2OC(CO)C(O)C2F)c(=O)[nH]1` (stereo not given), the growth was 128% (inactive). `COc1cccc(-c2nnc(N)o2)c1` was tested, and the growth was 117% (inactive). With `O=c1cc(-c2cccnc2)oc2c1ccc1ccccc12` the growth was 80.5% (inactive). For `COc1cc(Oc2cc(-c3cccnc3)ccc2NC(=O)Nc2ccc(F)cc2F)cc(OC)c1OC`, the growth was 96.9% (inactive). With `ClC1=C(Cl)C(Cl)=C(Cl)C1=C/C=C/c1ccccc1` the growth was -90.6% (active). For `C/C(=C\CCc1ccoc1)CC/C=C(\C)CCCN1CCC(CO)CC1`, the growth was -21.4% (active). `CCCc1nn(C)c2c(=O)[nH]c(-c3cc(S(=O)(=O)N4CCN(C)CC4)ccc3OCC)nc12` was tested, and the growth was 99.8% (inactive). With `O=C(/C(=N/O)S(=O)(=O)c1ccccc1)c1cccs1` the growth was 104% (inactive). In the case of `CCOc1cc(C(C)(C)C)ccc1C1=N[C@H](c2ccc(Cl)cc2)[C@H](c2ccc(Cl)cc2)N1C(=O)N1CCN(CC#Cc2cccc3c2CN([C@@H]2CCC(=O)NC2=O)C3=O)CC1`, the growth was 8.66% (active). With `Nc1ccc(S(=O)(=O)Nc2ncccn2)cc1` the growth was 114% (inactive). For `CC(=O)n1c2ccccc2c2ccccc21`, the growth was 148% (inactive). `O=C1C(Cl)=C(N=Nc2c(Cl)c(O)c3ccccc3c2O)C(=O)c2ccccc21` was tested, and the growth was 86.7% (inactive). `CC12CCC3C(CCC4CC(=O)/C(=C\O)CC43C)C1CCC(=O)O2` (stereo not given) was tested, and the growth was 150% (inactive). In the case of `O=C1CCCN1C1CCN(Cc2cc3ccccc3[nH]c2=O)c2ccccc21` (stereo not given), the growth was 106% (inactive). With `CN(C)c1ccc(/C=C(\C#N)c2nc3ccccc3c(=O)[nH]2)cc1` the growth was 111% (inactive). In the case of `Clc1cccc(Cc2cn3cc(-c4ccccc4)nc3s2)c1`, the growth was -36.6% (active). With `COc1ccc(C2=NN(C(=O)c3cc(OC)c(OC)c(OC)c3)C(c3ccc(C#N)cc3)C2)cc1OC` (stereo not given) the growth was -9.28% (active). With `CCc1[nH]nc(-c2ccc(OC)cc2)c1-c1ccccc1OCCN(CC)CC` the growth was 77% (inactive).

Each compound was assayed on DU-145 prostate in the same assay as above. Conditions: 10 µM unless noted.
For `NC(N)=N/N=C(/c1ccccc1)c1ccc(Cl)cc1`, the growth was 83% (inactive). With `O=C(Nc1nc(-c2ccc(Cl)cc2)cs1)c1cc(O)c(O)c(O)c1` the growth was 35.8% (inactive). In the case of `CC(=O)Oc1ccc(C2OC(c3ccc4ccccc4c3OC(C)=O)=NN2C(C)=O)c(OC(C)=O)c1` (stereo not given), the growth was 22.7% (inactive). For `Fc1ccc(-c2nnc(-c3c(-c4ccc(F)cc4)nc4ncccn34)o2)cc1`, the growth was 103% (inactive). For `COc1ccc(/C=C(\C#N)c2ccccc2)cc1`, the growth was 103% (inactive). With `C=C(C)[C@H]1CC/C(C)=C/CC[C@]2(C)O[C@H]2CC/C(C=O)=C\C1O` (stereo not given in full) the growth was 106% (inactive). For `O=c1ccn(C2OC(CO)C(O)C2F)c(=O)[nH]1` (stereo not given), the growth was 119% (inactive). In the case of `COc1cccc(-c2nnc(N)o2)c1`, the growth was 107% (inactive). `O=c1cc(-c2cccnc2)oc2c1ccc1ccccc12` was tested, and the growth was 88.6% (inactive). For `COc1ccc(-c2cn(-c3ccccc3)c(-c3ccccc3)n2)cc1OC`, the growth was -22.9% (active). With `COc1cc(Oc2cc(-c3cccnc3)ccc2NC(=O)Nc2ccc(F)cc2F)cc(OC)c1OC` the growth was 113% (inactive). For `ClC1=C(Cl)C(Cl)=C(Cl)C1=C/C=C/c1ccccc1`, the growth was -46.5% (active). In the case of `CNc1ccc(CSc2ccc(Cl)cc2)cc1`, the growth was 127% (inactive). `C/C(=C\CCc1ccoc1)CC/C=C(\C)CCCN1CCC(CO)CC1` was tested, and the growth was 80.8% (inactive). For `Oc1ccc(Cc2ccc(O)c(C3CC(c4ccc(Cl)cc4)=NN3)c2)cc1C1CC(c2ccc(Cl)cc2)=NN1` (stereo not given), the growth was 32.6% (inactive). With `CSc1nc2c(c(=O)n1C)C(c1ccccc1)C1=C(N2)/C(=C/c2ccccc2)CCC1` (stereo not given) the growth was 72.2% (inactive). `CCCc1nn(C)c2c(=O)[nH]c(-c3cc(S(=O)(=O)N4CCN(C)CC4)ccc3OCC)nc12` was tested, and the growth was 113% (inactive). With `O=C(/C(=N/O)S(=O)(=O)c1ccccc1)c1cccs1` the growth was 115% (inactive). In the case of `Cc1ccccc1-c1cc(Cc2ccccc2O)c(=O)[nH]n1`, the growth was 125% (inactive). With `O=C(CSc1nc2c(n1Nc1ccccc1)-c1ccccc1SC2)Nc1nc(-c2ccc(Cl)cc2)cs1` the growth was 73.5% (inactive). With `CCOc1cc(C(C)(C)C)ccc1C1=N[C@H](c2ccc(Cl)cc2)[C@H](c2ccc(Cl)cc2)N1C(=O)N1CCN(CC#Cc2cccc3c2CN([C@@H]2CCC(=O)NC2=O)C3=O)CC1` the growth was 57.1% (inactive). `Nc1ccc(S(=O)(=O)Nc2ncccn2)cc1` was tested, and the growth was 104% (inactive). With `CC(=O)n1c2ccccc2c2ccccc21` the growth was 108% (inactive). `O=C1C(Cl)=C(N=Nc2c(Cl)c(O)c3ccccc3c2O)C(=O)c2ccccc21` was tested, and the growth was 81.3% (inactive). In the case of `NC(N)=NN=c1c(=O)c2ccccc2c1=O`, the growth was -97.4% (active). In the case of `O=C(Nc1ccccc1Cl)c1cnc2ccc(C3CCNCC3)cn12`, the growth was 56.7% (inactive). In the case of `CC12CCC3C(CCC4CC(=O)/C(=C\O)CC43C)C1CCC(=O)O2` (stereo not given), the growth was 115% (inactive). For `Oc1[nH]c2ccc(Cl)cc2c1/C=c1/ccc2c(c1)N=C(c1ccc(C(F)(F)F)cc1)N=2`, the growth was 70% (inactive). For `O=C(c1ccccc1)c1ccccc1Cl`, the growth was 108% (inactive). In the case of `N#Cc1c(N2CCOCC2)nc2sc3cc(Cl)ccc3n2c1=N`, the growth was 110% (inactive). In the case of `O=C1CCCN1C1CCN(Cc2cc3ccccc3[nH]c2=O)c2ccccc21` (stereo not given), the growth was 101% (inactive). For `CN(C)c1ccc(/C=C(\C#N)c2nc3ccccc3c(=O)[nH]2)cc1`, the growth was 93% (inactive). For `CCn1c2ccccc2c2ccc(C(C)=O)cc21`, the growth was 93.5% (inactive). `Clc1cccc(Cc2cn3cc(-c4ccccc4)nc3s2)c1` was tested, and the growth was 52.4% (inactive). With `COc1cc(C2NC(c3ccc(Cl)cc3)C(C)C(=NC(=O)c3cnccn3)C2C)cc(OC)c1OC` (stereo not given) the growth was 115% (inactive). `COc1ccc(C2=NN(C(=O)c3cc(OC)c(OC)c(OC)c3)C(c3ccc(C#N)cc3)C2)cc1OC` (stereo not given) was tested, and the growth was 5.75% (active). `CCc1[nH]nc(-c2ccc(OC)cc2)c1-c1ccccc1OCCN(CC)CC` was tested, and the growth was 102% (inactive).
